The results in this text go back to PubChem BioAssay AID686940 (The Scripps Research Institute Molecular Screening Center, 2013).

About 2,600 (0.7%) of roughly 370,000 compounds were called active.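 How the source made its calls: active means inhibition above a per-plate cutoff, mean inhibition of test wells between control levels plus 3 SD (cut at about 38% in these data); inactive means the rest.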 For the sample, actives were picked, then their nearest neighbours and some compounds at random.

The target of the test is COUP transcription factor 2 (Homo sapiens) (UniProt P24468). The test can be described thus: NR2F2 transcriptional activity inhibitors, primary screen, cell-based, luciferase reporter, HEK293T, luminescence (AID 686940).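 Further: cells cotransfected with COUP-TFII expression vector driving the NGFI-A reporter; 0% = median of COUP-TF2 test wells and 100% = reporter-only cells.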 To be noted: HEK293T NGFI-A luciferase reporter, at 8.6 µM, stronger effect = higher value. On the technique in general: Reporter assays use an easily measured gene product as a stand-in for the process of interest.
Chain of COUP transcription factor 2 (Homo sapiens) (P24468 whole entry, looked up): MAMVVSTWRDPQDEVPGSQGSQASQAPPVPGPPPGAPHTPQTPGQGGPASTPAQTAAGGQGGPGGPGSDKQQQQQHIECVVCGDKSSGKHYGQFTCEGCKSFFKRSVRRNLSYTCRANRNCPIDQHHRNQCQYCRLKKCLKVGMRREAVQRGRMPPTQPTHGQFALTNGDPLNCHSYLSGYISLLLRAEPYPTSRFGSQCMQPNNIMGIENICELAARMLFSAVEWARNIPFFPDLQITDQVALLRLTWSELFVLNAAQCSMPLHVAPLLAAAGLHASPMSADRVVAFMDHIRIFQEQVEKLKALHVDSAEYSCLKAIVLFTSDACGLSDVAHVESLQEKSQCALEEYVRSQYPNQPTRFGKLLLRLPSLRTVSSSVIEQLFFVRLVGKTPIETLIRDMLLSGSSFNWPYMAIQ
As to `CN(C)CC(=O)N[C@@H]1C[C@@H]2O[C@H](CO)CC[C@@H]2O[C@@H]1CCc1ccc(C#Cc2ccccc2)cc1`, the inhibition (commonly the relative decrease from the control value, in per cent) was 27.3% (inactive).
Next, `CC1CCN(c2ccc(C(=O)O)cc2NS(=O)(=O)c2ccc(Br)s2)CC1`: -3.26% (inactive); `COc1ccc(C2Nc3ccccc3C(=O)N2Cc2cccs2)cc1COc1c(C)cccc1C` (stereo not drawn): 14% (inactive); `CCN(CC)P(=O)(C(NC(=O)OC)C(F)(F)C(F)(F)C(F)(F)C(F)F)N(CC)CC` (stereo not drawn): 98.4% (active).
For `CCCC1CCC2(CCCN2CCOC(=O)NCc2ccccc2)CC1` (stereo not drawn), the inhibition was -2.03% (inactive).
Next, `C#CCN([C@H](C(=O)OC)C(C)CC)S(=O)(=O)c1ccccc1Br` (stereo partly drawn): -21.6% (inactive); `Cc1ccc(Cn2cc(CN3[C@@H](C)COc4cc(Br)ccc4S3(=O)=O)nn2)cc1`: 7.53% (inactive).
The figure for `CC(C)OC(=O)c1sc2nc3c(cc2c1N)C(=O)CCC3` is -22.1% (inactive).
Next, `C/C(CCc1ccccc1)=N\NC(=O)c1ccc(CN2CCOCC2)cc1`: -14.4% (inactive); `Cc1ccc(Nc2nc(CSc3nnc(-c4ccncc4)n3-c3ccccc3C)cs2)cc1`: 39.8% (active); `COCC(C)n1c(SCC(=O)NC2CCCCC2C)nc2ccccc2c1=O` (stereo not drawn): 1.47% (inactive).
Take `c1ccc(-c2cnc(CN3CCN(c4ccccc4)CC3)o2)cc1`: the inhibition was -25.5% (inactive).
Next, `COC(=O)[C@@]12CCCCC3=C1N(CCC3)C(=O)[C@H]2CC(=O)NCc1cccc2ccccc12`: -8.73% (inactive); `CCn1c(SCC(C)=O)nc2sc3c(c2c1=O)CCCC3`: -12% (inactive).
The figure for `Cc1ccc(NC(=O)c2ccc(CSc3ncnc4nc[nH]c34)cc2)c(C)c1` is -6.98% (inactive); for `COc1ccc(Nc2ncnc3ccc(Br)cc23)c(OC)c1` it is 39.9% (active); for `Cc1ccc(CSc2nnc(SCC(=O)NN=Cc3cc(Br)ccc3F)s2)cc1` it is -3.85% (inactive).
For the compound `CCOC(=O)c1csc(NC(=O)Nc2cccc(OC)c2)n1`, the inhibition was -7.28% (inactive).
On to `CC[n+]1cc(C)ccc1/C=C/c1ccc(N(C)C)cc1`, for which the inhibition was 74.1% (active).
Next, `O=C(NCCC1=CCCCC1)C1CCN(S(=O)(=O)c2ccc(Cl)s2)CC1`: 8.27% (inactive); `C=C(C)C#CC(Cc1ccccc1)NCC1CC1` (stereo not drawn): 7.7% (inactive); `COC(=O)[C@]12C[C@H](CC(=O)NCc3cccs3)C(=O)N(CCc3ccc(OC)c(OC)c3)C1=C[C@H](C(C)C)O[C@@H]2C1CC1`: 17.9% (inactive).
The figure for `COc1ccc(CN2CCOC2=O)cc1OC` is 12.6% (inactive); for `CCOc1ccc(-n2c(SCC(=O)Nc3cc(C)c(NC(=O)c4ccccc4)cc3OC)nnc2-c2cccs2)cc1` it is 27.9% (inactive).
Next, `O=C(Nc1ccccc1Cl)/C(Cl)=C(\Cl)S(=O)c1ccccc1` (stereo not drawn): 99% (active); `COc1ccc(NS(=O)(=O)c2cc(NC(=O)c3ccc(S(=O)(=O)N(C)C)cc3)ccc2N2CCOCC2)cc1`: 9.06% (inactive).
As to `O=c1oc2ccccc2cc1-c1cn(-c2ccccc2)c(=S)[nH]1`, the inhibition was 81.6% (active).
Next, `Cc1ccc(NC(=O)COc2coc(CN3CCc4ccccc4C3)cc2=O)cc1Cl`: 8.3% (inactive).
Regarding `COC(=O)[C@]12C[C@H](CC(=O)NCc3cccc4ccccc34)C(=O)N(CCc3ccc(OC)c(OC)c3)C1=C[C@H](C1CCCC1)O[C@@H]2C`, the inhibition is 13.6% (inactive).
The figure for `CCN(C(=O)[C@@H](C1CC1)[C@@H](O)c1ccc2ccccc2c1)c1ccccc1` is 8.36% (inactive); for `OC[C@@H]1CN(Cc2ccncc2)C[C@H](n2cnc3c(N4CCN(c5ccccc5)CC4)ncnc32)O1` it is 65.7% (active); for `CCn1c(NCCc2ccc(OC)c(OC)c2)nc2c1c(=O)n(C)c(=O)n2C` it is -1.49% (inactive).
Next, `CCOC(=O)N1CCN(C(=O)C2CCN(c3ncnc4c3sc3cccc(F)c34)CC2)CC1`: 46.1% (active).
Next, `Cc1ccc(F)cc1NC(=O)CSCc1c(C)noc1C`: 2.99% (inactive); `CCN(CC)S(=O)(=O)c1ccc(N(C)CCc2ccc(OC)c(OC)c2)nc1`: -0.82% (inactive); `N#Cc1ccccc1OC[C@@H](O)CN1CCC(C(O)(c2ccccc2)c2ccccc2)CC1`: -5.47% (inactive).
For `Cc1ccc(S(=O)(=O)NCCC(=O)NC2CCN(Cc3ccccc3)CC2)cc1`, the inhibition was 9.92% (inactive).
For `O=C(C1CCN(S(=O)(=O)c2ccccc2)CC1)N1CCN(C2CCCCC2)CC1`, the inhibition was -29.2% (inactive).
The figure for `N#Cc1ccc(C2=CC(=O)C[C@H](c3ccc(Cl)cc3)C2)cc1` is 17.5% (inactive); for `COC(=O)[C@H](C(C)C)N(CCc1cn(Cc2ccccc2)nn1)S(=O)(=O)c1ccc(F)cc1Br` it is -0.51% (inactive).
Next, `COc1ccccc1-c1ccc([C@@H]2C[C@H]3[C@H](CON3C)CN2S(=O)(=O)c2cc(Cl)cc(Cl)c2)cc1`: 5.76% (inactive).
With `N#CCC[C@H]1CC[C@]2(CCCN(Cc3ccc(Cl)cc3)C2)O1`, the inhibition was 1.96% (inactive).
For the compound `C=CCN(C)CC#Cc1ccccc1`, the inhibition was 17.2% (inactive).
The figure for `O=C1CCC2(CCC(c3ccc(Cl)cc3)CC2)N1CCO` (stereo not drawn) is 20.9% (inactive); for `Cc1cccc(C(=O)Nc2c(-c3ccc(F)cc3)nc3ncccn23)c1` it is -5.63% (inactive); for `CN(CCc1ccccc1)C(=O)c1cccc(NC(=O)Cc2cccc(NC(=O)C3CCCN(C(=O)CCc4ccccc4)C3)c2)c1` (stereo not drawn) it is 44.5% (active).
The figure for `O=C(Nc1cccc(S(=O)(=O)Nc2ccc(Cl)cc2)c1)c1ccc2c(c1)OCCO2` is 50.8% (active); for `CC(C)(C)c1ccc(C(=O)Nc2cc(Cl)c(Br)cc2C(=O)O)cc1` it is 7.25% (inactive).
Next, `COC(=O)C[C@H]1CC[C@H]2[C@H](COc3ccc(NC(=O)C4CC4)cc3C(=O)N2C)O1`: -12.2% (inactive).
For `O=C(NCc1ccc(Cl)cc1)C1CCCN(c2nc3ccccc3o2)C1` (stereo not drawn), the inhibition was 18.9% (inactive).
Consider `N#Cc1ccc(OC[C@@H](O)CN2CCC(C(O)(c3ccccc3)c3ccccc3)CC2)c(F)c1`, for which the inhibition was -4.45% (inactive).
The figure for `CCCCOCCCNC(=O)C[C@H]1C[C@@]2(C(=O)OC)C(=C[C@H](COCc3ccccc3)O[C@@H]2C)N(Cc2cccc3ccccc23)C1=O` is 14.6% (inactive); for `CCSc1nsc(NC(=O)Nc2cccc(C(C)=O)c2)n1` it is 17.5% (inactive).
